The target of one experiment is T1, GST-Nv-NF-kB (Ser allele) (Nematostella vectensis, UniProt A7UNT2 2-411).
T1 sequence: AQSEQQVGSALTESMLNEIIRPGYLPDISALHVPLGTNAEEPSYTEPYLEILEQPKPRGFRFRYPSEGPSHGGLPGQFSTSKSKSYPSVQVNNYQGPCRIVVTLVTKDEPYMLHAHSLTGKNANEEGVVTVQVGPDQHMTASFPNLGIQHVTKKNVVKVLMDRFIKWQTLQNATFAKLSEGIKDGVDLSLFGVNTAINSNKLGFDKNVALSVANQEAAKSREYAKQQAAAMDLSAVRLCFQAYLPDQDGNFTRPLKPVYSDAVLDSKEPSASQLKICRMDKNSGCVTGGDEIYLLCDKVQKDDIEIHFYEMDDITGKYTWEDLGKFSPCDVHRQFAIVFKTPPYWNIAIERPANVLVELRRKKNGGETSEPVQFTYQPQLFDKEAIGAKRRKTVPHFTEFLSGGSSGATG
Kind of experiment: protein-binding microarray (PBM); PBM: ~300 nM protein, 6 mM HEPES pH 7.8, 80 mM KCl, 0.5 mM EDTA, 0.5 mM EGTA, 6% glycerol, 35 ng/ul poly-dIdC, 1% milk, 1 h, room temperature; Ap Aiptasia and Nv Nematostella (sea anemones) / Co Capsaspora / Aq Amphimedon (sponge) / Dm Drosophila / Hu human; RHD is the Rel homology domain; high values mean tight binding. The note with it: dsDNA, one strand shown.
Sequence of GST-Hu-p50 (P19838 7-356): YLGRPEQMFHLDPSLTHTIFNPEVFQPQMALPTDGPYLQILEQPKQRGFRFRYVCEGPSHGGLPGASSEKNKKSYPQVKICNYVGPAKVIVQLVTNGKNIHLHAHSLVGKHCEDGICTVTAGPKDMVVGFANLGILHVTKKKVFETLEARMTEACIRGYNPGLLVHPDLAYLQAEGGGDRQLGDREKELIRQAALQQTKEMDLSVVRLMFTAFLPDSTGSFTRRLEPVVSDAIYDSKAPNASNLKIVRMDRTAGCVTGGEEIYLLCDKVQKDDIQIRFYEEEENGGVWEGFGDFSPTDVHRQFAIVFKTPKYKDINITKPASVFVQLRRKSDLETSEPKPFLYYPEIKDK
Sequence “CCGATTAACATCAGGGGTCCCCATGATGTTAATCGGGTCTTGATTCGCTTGACGCTGCTG” registered a binding signal of 1.95 z-score.
“CCGATTAACATCAACAGGGAAAATGATGTTAATCGGGTCTTGATTCGCTTGACGCTGCTG” yielded a binding signal of 5.98 z-score.
As for “CCGATTAACATCAGGACTACCCCTGATGTTAATCGGGTCTTGATTCGCTTGACGCTGCTG”, the binding signal is 1.61 z-score.
On the same count and under the same terms, the same measure for “CCGATTAACATCAACAAAGTCCCTGATGTTAATCGGGTCTTGATTCGCTTGACGCTGCTG”: 6.52 z-score; for “CCGATTAACATCACGGGACCCCCTGATGTTAATCGGGTCTTGATTCGCTTGACGCTGCTG”: 3.8 z-score.
Regarding “CCGATTAACATCAGGGACAGCCCTGATGTTAATCGGGTCTTGATTCGCTTGACGCTGCTG”, the binding signal was 2.03 z-score.
In turn, “CCGATTAACATCAAGGGATCCCCTGATGTTAATCGGGTCTTGATTCGCTTGACGCTGCTG” registered a binding signal of 6.37 z-score.
As for “CCGATTAACATCAAAACAATCCCTGATGTTAATCGGGTCTTGATTCGCTTGACGCTGCTG”, the binding signal was 1.53 z-score.
“CCGATTAACATCAGGGAGTTACCTGATGTTAATCGGGTCTTGATTCGCTTGACGCTGCTG” showed a binding signal of 3.21 z-score.
Sequence “CCGATTAACATCAAATGGGAATTTGATGTTAATCGGGTCTTGATTCGCTTGACGCTGCTG” came in with a binding signal of 4.87 z-score.
For “CCGATTAACATCACCCGATTCCCTGATGTTAATCGGGTCTTGATTCGCTTGACGCTGCTG”, the binding signal turned out to be 4.07 z-score.
Regarding “CCGATTAACATCAGGGGACGGGATGATGTTAATCGGGTCTTGATTCGCTTGACGCTGCTG”, the binding signal came to 3.93 z-score.
Take “CCGATTAACATCAGAAAATGCCCTGATGTTAATCGGGTCTTGATTCGCTTGACGCTGCTG”: the binding signal stood at 1.55 z-score.
In the case of “CCGATTAACATCAGGGGCACCCCTGATGTTAATCGGGTCTTGATTCGCTTGACGCTGCTG”, the binding signal turned out to be 2.72 z-score.
Sequence “CCGATTAACATCAGGGGGTACCCTGATGTTAATCGGGTCTTGATTCGCTTGACGCTGCTG” came in with a binding signal of 4.11 z-score.
The sequence “CCGATTAACATCAGGGAGATACCTGATGTTAATCGGGTCTTGATTCGCTTGACGCTGCTG” displayed a binding signal of 1.75 z-score.
Take “CCGATTAACATCACGGGGTTCCCTGATGTTAATCGGGTCTTGATTCGCTTGACGCTGCTG”: the binding signal turned out to be 1.48 z-score.
Take “CCGATTAACATCAAGGAAAACCCTGATGTTAATCGGGTCTTGATTCGCTTGACGCTGCTG”: the binding signal came to 1.6 z-score.
As to “CCGATTAACATCATTGGGAAAAATGATGTTAATCGGGTCTTGATTCGCTTGACGCTGCTG”, the binding signal was 3.58 z-score.
Same read-out and setting: the same measure for “CCGATTAACATCAGAAATTTACCTGATGTTAATCGGGTCTTGATTCGCTTGACGCTGCTG”: 4.13 z-score; for “CCGATTAACATCAGGAATCTACCTGATGTTAATCGGGTCTTGATTCGCTTGACGCTGCTG”: 1.79 z-score.
The sequence “CCGATTAACATCAGGGGGACAAATGATGTTAATCGGGTCTTGATTCGCTTGACGCTGCTG” returned a binding signal of 5.1 z-score.
As to “CCGATTAACATCAAGCAATTCCCTGATGTTAATCGGGTCTTGATTCGCTTGACGCTGCTG”, the binding signal was 3.87 z-score.
Turning to “CCGATTAACATCAGGGAATGTACTGATGTTAATCGGGTCTTGATTCGCTTGACGCTGCTG”, the binding signal is 3.55 z-score.
The same measure, in the same setting: the figure for “CCGATTAACATCATCCCCGTGTCTGATGTTAATCGGGTCTTGATTCGCTTGACGCTGCTG” is 2.84 z-score.

Another experiment has as its target GST-Hu-p50 (Homo sapiens, UniProt P19838 7-356). Described as above. The note with it: dsDNA, one strand shown.
As to “CCGATTAACATCAATGGGAAAATTGATGTTAATCGGGTCTTGATTCGCTTGACGCTGCTG”, the binding signal was determined as 3.49 z-score.
The sequence “CCGATTAACATCAAATCTTTCCCTGATGTTAATCGGGTCTTGATTCGCTTGACGCTGCTG” gave a binding signal of 3.68 z-score.
For the sequence “CCGATTAACATCAGGGAATCAGATGATGTTAATCGGGTCTTGATTCGCTTGACGCTGCTG”, the binding signal stood at 1.19 z-score.
Turning to “CCGATTAACATCACGAAAATCCCTGATGTTAATCGGGTCTTGATTCGCTTGACGCTGCTG”, the binding signal is 4.05 z-score.
Regarding “CCGATTAACATCAAGCATCCCCCTGATGTTAATCGGGTCTTGATTCGCTTGACGCTGCTG”, the binding signal was 4.97 z-score.
On the same count and under the same terms, the same measure for “CCGATTAACATCAGGGGATTAGATGATGTTAATCGGGTCTTGATTCGCTTGACGCTGCTG”: 4.35 z-score.
The same measure, in the same setting: the same measure for “CCGATTAACATCAGGGGAGTTAATGATGTTAATCGGGTCTTGATTCGCTTGACGCTGCTG”: 3.74 z-score; for “CCGATTAACATCACGCAACCCCCTGATGTTAATCGGGTCTTGATTCGCTTGACGCTGCTG”: 5.03 z-score; for “CCGATTAACATCACGTAAACCCCTGATGTTAATCGGGTCTTGATTCGCTTGACGCTGCTG”: 3.75 z-score.
Still for that read-out and setting: the same measure for “CCGATTAACATCAGGGAATCCACTGATGTTAATCGGGTCTTGATTCGCTTGACGCTGCTG”: 2.79 z-score; for “CCGATTAACATCACGGGTTTTTCTGATGTTAATCGGGTCTTGATTCGCTTGACGCTGCTG”: 3.63 z-score; for “CCGATTAACATCAGGGGGATGTATGATGTTAATCGGGTCTTGATTCGCTTGACGCTGCTG”: 4.84 z-score.
Sequence “CCGATTAACATCAATTCCCGTACTGATGTTAATCGGGTCTTGATTCGCTTGACGCTGCTG” came in with a binding signal of 1.41 z-score.
As to “CCGATTAACATCAGGGGGGGTCATGATGTTAATCGGGTCTTGATTCGCTTGACGCTGCTG”, the binding signal stood at 3.32 z-score.
“CCGATTAACATCAGGGGTCCCCATGATGTTAATCGGGTCTTGATTCGCTTGACGCTGCTG” gave a binding signal of 2.54 z-score.
Sequence “CCGATTAACATCAACAGGGAAAATGATGTTAATCGGGTCTTGATTCGCTTGACGCTGCTG” returned a binding signal of 3.34 z-score.
With “CCGATTAACATCAGGACTACCCCTGATGTTAATCGGGTCTTGATTCGCTTGACGCTGCTG”, the binding signal came to 3.02 z-score.
In turn, “CCGATTAACATCAACAAAGTCCCTGATGTTAATCGGGTCTTGATTCGCTTGACGCTGCTG” showed a binding signal of 4.3 z-score.
Sequence “CCGATTAACATCACGGGACCCCCTGATGTTAATCGGGTCTTGATTCGCTTGACGCTGCTG” displayed a binding signal of 3.54 z-score.
The same measure, in the same setting: the figure for “CCGATTAACATCAGGGACAGCCCTGATGTTAATCGGGTCTTGATTCGCTTGACGCTGCTG” is 3.54 z-score.
Turning to “CCGATTAACATCAAGGGATCCCCTGATGTTAATCGGGTCTTGATTCGCTTGACGCTGCTG”, the binding signal amounted to 5.23 z-score.
“CCGATTAACATCAAAACAATCCCTGATGTTAATCGGGTCTTGATTCGCTTGACGCTGCTG”: the binding signal is 2.64 z-score.
Sequence “CCGATTAACATCAGGGAGTTACCTGATGTTAATCGGGTCTTGATTCGCTTGACGCTGCTG” came in with a binding signal of 3.85 z-score.
“CCGATTAACATCAAATGGGAATTTGATGTTAATCGGGTCTTGATTCGCTTGACGCTGCTG” gave a binding signal of 3.42 z-score.
In turn, “CCGATTAACATCACCCGATTCCCTGATGTTAATCGGGTCTTGATTCGCTTGACGCTGCTG” showed a binding signal of 2.39 z-score.
The sequence “CCGATTAACATCAGGGGACGGGATGATGTTAATCGGGTCTTGATTCGCTTGACGCTGCTG” showed a binding signal of 3.73 z-score.
As for “CCGATTAACATCAGAAAATGCCCTGATGTTAATCGGGTCTTGATTCGCTTGACGCTGCTG”, the binding signal came to 2.79 z-score.
In turn, “CCGATTAACATCAGGGGCACCCCTGATGTTAATCGGGTCTTGATTCGCTTGACGCTGCTG” had a binding signal of 3.94 z-score.
“CCGATTAACATCAGGGGGTACCCTGATGTTAATCGGGTCTTGATTCGCTTGACGCTGCTG”: the binding signal came to 4.44 z-score.
As to “CCGATTAACATCAGGGAGATACCTGATGTTAATCGGGTCTTGATTCGCTTGACGCTGCTG”, the binding signal stood at 3.08 z-score.
For the sequence “CCGATTAACATCACGGGGTTCCCTGATGTTAATCGGGTCTTGATTCGCTTGACGCTGCTG”, the binding signal worked out at 2.59 z-score.
Same read-out and setting: the same measure for “CCGATTAACATCAAGGAAAACCCTGATGTTAATCGGGTCTTGATTCGCTTGACGCTGCTG”: 2.22 z-score; for “CCGATTAACATCATTGGGAAAAATGATGTTAATCGGGTCTTGATTCGCTTGACGCTGCTG”: 2.4 z-score; for “CCGATTAACATCAGAAATTTACCTGATGTTAATCGGGTCTTGATTCGCTTGACGCTGCTG”: 3.29 z-score.
The same measure, in the same setting: the same measure for “CCGATTAACATCAGGAATCTACCTGATGTTAATCGGGTCTTGATTCGCTTGACGCTGCTG”: 2.27 z-score; for “CCGATTAACATCAGGGGGACAAATGATGTTAATCGGGTCTTGATTCGCTTGACGCTGCTG”: 3.81 z-score; for “CCGATTAACATCAAGCAATTCCCTGATGTTAATCGGGTCTTGATTCGCTTGACGCTGCTG”: 2.99 z-score.
On to “CCGATTAACATCAGGGAATGTACTGATGTTAATCGGGTCTTGATTCGCTTGACGCTGCTG”, for which the binding signal was found to be 2.72 z-score.
Regarding “CCGATTAACATCATCCCCGTGTCTGATGTTAATCGGGTCTTGATTCGCTTGACGCTGCTG”, the binding signal was 2.68 z-score.

These data come from publication PMC5700166.
